From the supplement of paper PMC7156485
Where a name gives a salt, the structure may show the parent alone. ± gives the standard deviation of the averaged measurements.

Assays:
Conditions in all cases: concentration: 10 µM; 24 h
[1] = tested on: HCC1569; assay: cell number relative to DMSO (% of DMSO); higher = more cells (less growth inhibition / toxicity)
Summary of the method: (§1)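 Treatment: HCC1569 and TDF cells, 800 per well in 384-well plates with RPMI and 10% FBS, were given compounds at 10 µM for 24 h at 37 °C, in triplicate. Readout: after 3.7% formaldehyde fixation, cells were stained with a rabbit anti-H1.0 antibody, an AlexaFluor 647 secondary and DAPI. Reported values are H1.0 nuclear intensity or cell number as percent of the plate control, taken as the median of replicates, with positional smoothing for HCC1569.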

[2] = tested on: TDF; assay: as above
Summary of the method: as §1

[3] = tested on: TDF; assay: H1.0 immunofluorescence intensity relative to DMSO (% of DMSO); higher = stronger H1.0 induction, active = 120 or more
Summary of the method: as §1

[4] = tested on: HCC1569; assay: H1.0 immunofluorescence intensity relative to DMSO (% of DMSO); higher = stronger H1.0 induction, active = 140 or more
Summary of the method: as §1
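Wherever H1.0 immunofluorescence intensity relative to DMSO is given: TDF is a line of transformed human dermal fibroblasts of mesenchymal origin.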
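Wherever cell number relative to DMSO is given: TDF denotes transformed human dermal fibroblasts of mesenchymal origin.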

Compound | cell number [1] | cell number [2] | H1.0 immunofluorescence intensity [3] | H1.0 immunofluorescence intensity [4]
CC(NC(C)(C)C)C(=O)c1cccc(Cl)c1 (configuration not stated) [Amfebutamone] | 96.8 | 108 | 97.2 (inactive) | 116 (inactive)
CCC(C)C=C(C)C=CC1=CC2=C(Cl)C(=O)C(C)(OC(C)=O)C(=O)C2=CO1 (configuration not stated) [Sclerotiorin] | 97.9 | 96.1 | 95.7 (inactive) | 95.1 (inactive)
CC1OC(=O)C(C(C)C)NC(=O)C(C(C)C)OC(=O)C(C(C)C)NC(=O)C(C)OC(=O)C(C(C)C)NC(=O)C(C(C)C)OC(=O)C(C(C)C)NC(=O)C(C)OC(=O)C(C(C)C)NC(=O)C(C(C)C)OC(=O)C(C(C)C)NC1=O (configuration not stated) [Valinomycin] | 65 | 56.8 | 108 (inactive) | 174 (active)
CNC(=O)Oc1ccc2c(c1)C1(C)CCN(C)C1N2C (single isomer, unassigned; (-)) [(-)-Physostigmine] | 98.8 | 118 | 96.7 (inactive) | 94.3 (inactive)
CC(=O)OC1CC2CCC3C(CCC4(C)C3CC([N+]3(C)CCCCC3)C4OC(C)=O)C2(C)CC1[N+]1(C)CCCCC1.[Br-].[Br-] (configuration not stated) [Pancuronium bromide] | 103 | 96.9 | 98.8 (inactive) | 99.5 (inactive)
C=CCN1CCC23c4c5ccc(O)c4OC2C(=NN=C2CCC4(O)C6Cc7ccc(O)c8c7C4(CCN6CC=C)C2O8)CCC3(O)C1C5 (configuration not stated) [Naloxonazine] | 99.6 | 89 | 105 (inactive) | 117 (inactive)
Br.CCCN1CCc2cc(O)cc3c2C1Cc1ccc(O)c(O)c1-3 (stereo not drawn) [R(-)-2,10,11-Trihydroxy-N-propylnoraporphine hydrobromide] | 95.1 | 110 | 89.2 (inactive) | 100 (inactive)
CC1OC(C[N+](C)(C)C)CC1O.[Cl-] (racemic) | 102 | 101 | 96.4 (inactive) | 92 (inactive)
NC(Cc1cc(O)c(O)cc1O)C(=O)O (racemic) [6-Hydroxy-DL-DOPA] | 98.2 | 96.2 | 97 (inactive) | 93.8 (inactive)
Fc1cc(F)c2c(c1)C1C=CCC1C(c1cccnc1)N2 (configuration not stated) | 69.8 | 52.7 | 126 (active) | 169 (active)
Br.CN1CCc2cc(O)cc3c2C1Cc1ccc(O)c(O)c1-3 (stereo not drawn) [R(-)-2,10,11-Trihydroxyaporphine hybrobromide] | 99 | 113 | 84.4 (inactive) | 94.3 (inactive)
Br.COC(=O)C1=CCCN(C)C1 [Arecoline hydrobromide] | 101 | 102 | 93.3 (inactive) | 86.6 (inactive)
CCCCCCCCCCCCCC(=O)OC1C(C)C2(O)C(C=C(CO)CC3(O)C(=O)C(C)=CC32)C2C(C)(C)C12OC(C)=O (configuration not stated) [Phorbol 12-myristate 13-acetate] | 99 ± 4.3 | 74.6 ± 8.8 | 125 (active) | 125 (inactive)
CCC(C)CC(C)N (configuration not stated) [1,3-dimethylpentylamine] | 103 | 106 | 99 (inactive) | 96.9 (inactive)
CN1CC(C(=O)NC2(C)OC3(O)C4CCCN4C(=O)C(Cc4ccccc4)N3C2=O)C=C2c3cccc4[nH]cc(c34)CC21 (configuration not stated) [Ergotamine] | 97.8 | 108 | 95.3 (inactive) | 106 (inactive)
CN1CC(NS(=O)(=O)N(C)C)CC2c3cccc4c3c(cn4C)CC21.Cl (configuration not stated) [Mesulergine hydrochloride] | 101 | 100 | 93.4 (inactive) | 94.2 (inactive)
CC1(C(=O)O)CCCC2(C)c3cc(O)ccc3CCC12 (configuration not stated) [Podocarpic acid] | 100 | 102 | 101 (inactive) | 85.3 (inactive)
CC[N+](CC)(CC)CC.[Cl-] [Tetraethylammonium chloride] | 101 | 108 | 90.2 (inactive) | 108 (inactive)
Cc1[nH]c2ccc(Cl)cc2c1C1=CCNCC1.Cl | 99.8 | 93.5 | 107 (inactive) | 120 (inactive)
Br.CCC1CN2CCc3cc(OC)c(OC)cc3C2CC1CC1NCCc2cc(O)c(OC)cc21 (configuration not stated) | 59.6 | 21.4 | 135 (active) | 104 (inactive)
NC(=S)NN=Cc1coc2ccccc2c1=O.[Cl][Cu][Cl] | 96.2 | 86 | 105 (inactive) | 100 (inactive)
C=C(C)C1C2OC(=O)C1C1(O)CC3OC34C(=O)OC2C14C (configuration not stated) [Picrotoxinin] | 105 | 105 | 95.4 (inactive) | 90.9 (inactive)
COc1cc(C(O)CN)ccc1O.Cl (racemic) | 102 | 111 | 92.5 (inactive) | 94.7 (inactive)
CC(=O)c1c(O)c(C)c(O)c(Cc2c(O)c3c(c(C(=O)C=Cc4ccccc4)c2O)OC(C)(C)C=C3)c1O [Rottlerin] | 82.5 ± 13 | 77.9 ± 6.9 | 109 (inactive) | 104 (inactive)

Compound | cell number [1] | cell number [2] | H1.0 immunofluorescence intensity [3] | H1.0 immunofluorescence intensity [4]
CCCCc1ccc(C(=O)O)nc1 [Fusaric acid] | 105 | 110 | 90.2 (inactive) | 88.6 (inactive)
CC(N)C(O)c1ccc(O)c(O)c1 (single isomer, unassigned; (-)) [(-)-alpha-Methylnorepinephrine] | 99.4 | 98.5 | 85.9 (inactive) | 93.1 (inactive)
CCC1C=CC=CCC(C)C(O)C(C)(O)C(=O)C(C)C(O)C(C)C(=O)C(C)C(O)C(C)C=CC(=O)OC2C(C)C(CC1)OC1(CCC(C)C(CC(C)O)O1)C2C (configuration not stated) [Oligomycin A] | 79.8 ± 16 | 87 ± 27 | 93.9 (inactive) | 114 (inactive)
CN1C2CCC1CC(OC(c1ccccc1)c1ccccc1N)C2 (configuration not stated) [Aminobenztropine] | 103 | 97.9 | 94.1 (inactive) | 90.2 (inactive)
CCC1=CC2CN3CCc4c([nH]c5ccccc45)C(C(=O)OC)(C2)C13 (configuration not stated) [Catharanthine] | 104 | 94.7 | 102 (inactive) | 92.1 (inactive)
CC(=O)OC1C(=O)C2(C)C(O)CC3OCC3(OC(C)=O)C2C(OC(=O)c2ccccc2)C2(O)CC(O)C(C)=C1C2(C)C (configuration not stated) [Baccatin III] | 105 | 112 | 111 (inactive) | 105 (inactive)
CC(=O)C1CCC2C3CCC4CC(O)CCC4(C)C3CCC12C (stereo not drawn) [5alpha-Pregnan-3alpha-ol-20-one] | 98.3 | 107 | 90.5 (inactive) | 102 (inactive)
CCC(CO)NC(=O)C1C=C2c3cccc4[nH]cc(c34)CC2N(C)C1.O=C(O)C=CC(=O)O (configuration not stated) [Methylergonovine maleate] | 101 ± 2.1 | 100 ± 2.5 | 97.4 (inactive) | 92.3 (inactive)
CC(=O)[C@H]1CC[C@H]2[C@@H]3CC[C@H]4C[C@](C)(O)CC[C@]4(C)[C@H]3CC[C@]12C [(3alpha,5alpha)-3-hydroxy-3-methylpregnan-20-one] | 105 | 93 | 101 (inactive) | 111 (inactive)
S=C(NC1CCCCC1)N1CCC(c2cnc[nH]2)CC1 [Thioperamide maleate] | 104 | 100 | 99.8 (inactive) | 94.7 (inactive)
C=CCN1CCC23c4c5ccc(O)c4OC2C(=O)CCC3(O)C1C5.Cl (configuration not stated) [Naloxone hydrochloride] | 104 | 98.9 | 97.1 (inactive) | 90.6 (inactive)
O=C1CSC(c2ccccc2Cl)c2cc(Cl)ccc2N1 (configuration not stated) | 103 | 105 | 95.3 (inactive) | 115 (inactive)
CC(C)N(CCC(C(N)=O)(c1ccccc1)c1ccccn1)C(C)C.O=P(O)(O)O (configuration not stated) [Disopyramide phosphate] | 106 | 105 | 97.6 (inactive) | 94.1 (inactive)
Cl.Cl.Cn1cnc(CCN)c1 [1-Methylhistamine dihydrochloride] | 98.1 | 110 | 86.4 (inactive) | 95.3 (inactive)
CN1C2CCC1CC(OC(=O)C(CO)c1ccccc1)C2 (configuration not stated) [Atropine] | 104 | 110 | 93.7 (inactive) | 107 (inactive)
CC1OC1P(=O)([O-])[O-].[Na+].[Na+] (configuration not stated) [Phosphomycin disodium] | 100 | 91.3 | 101 (inactive) | 101 (inactive)
COc1ccc2c(c1OC)C(=O)OC2C1c2cc3c(cc2CCN1C)OCO3 (configuration not stated) | 107 | 97.5 | 90.5 (inactive) | 95.3 (inactive)
CC(C)(OO)c1ccccc1 [Cumene hydroperoxide] | 101 | 113 | 105 (inactive) | 99.6 (inactive)
COc1ccc(C(=O)OC2CC3CCC(C2)N3C)cc1OC (configuration not stated) [Convolvamine] | 105 | 96.1 | 97.8 (inactive) | 90 (inactive)
CCC1(c2ccc(N)cc2)CCC(=O)NC1=O (racemic) | 98.8 | 109 | 85.7 (inactive) | 89.1 (inactive)
Cc1c(C(C)C2NCC(C)CC2O)ccc2c1CC1C2CC=C2CC(O)CCC21C (configuration not stated) [Veratramine] | 96.7 | 88.6 | 104 (inactive) | 90.2 (inactive)
CCCCCC(C=CC=CCC=CCC=CCCCC(=O)O)OO (configuration not stated) | 106 | 100 | 96.4 (inactive) | 113 (inactive)
CCCn1c(=O)c2[nH]c(C3CCCC3)nc2n(CCCOC(=O)c2ccc(S(=O)(=O)F)cc2)c1=O | 99.7 | 110 | 90.1 (inactive) | 77.2 (inactive)
Clc1cnc(Oc2ccc(Oc3ncc(Cl)cc3Cl)cc2)c(Cl)c1 | 100 | 109 | 97.1 (inactive) | 99.2 (inactive)
